Among all 360,000 compounds or so, about 17,000 (4.7%) were called active. Inconclusive results (about 5%) are left out. For the sample, actives were picked, then their nearest neighbours and some compounds at random. A number with no mark means an inactive call. Cut-off read from the data, not from the text of the source: active = activity change below about -50%; inconclusive = mostly about -30% to -49%; inactive = weaker than that.
experiment: qHTS for Inhibitors of Inflammasome Signaling: IL-1-beta AlphaLISA Primary Screen; conditions: THP-1 LPS/ATP IL-1B secretion, 16 h; at 57.5 µM, stronger effect = lower value
Method in brief: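 THP-1 cells pretreated 1 hr with compounds (up to 57.5 uM final), then stimulated with LPS (250 ng/mL final) plus ATP (1.25 mM final); secreted IL-1B measured by AlphaLISA after 16 hr, decreased signal indicating inhibition.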
% is set by controls: 0 for no effect and ±100 for the full control effect.

Q: Which activity change does the source give for O=C(COC(=O)c1cccc(Cl)c1Cl)NC1CCCCCC1 here?
A: 4.38%

Q: For CCCCNC(=O)C(C)N(CCN(C)C)C(=O)CCCCCN1C(=O)NC(c2ccc(Cl)cc2)C(C(=O)OCc2ccccc2)=C1C (stereo unspecified), which activity change is on record?
A: -52.2% (active)

Q: For Cc1ccc(CS(=O)Cc2ccc(C(=O)N3CCOCC3)o2)cc1 (stereo unspecified), which activity change is on record?
A: 41.9%

Q: With CC(Cc1cccs1)N(Cc1ccc(Cl)cc1)C(=O)c1ccncc1 (stereo unspecified) as the compound, how does the activity change read?
A: 20.4%

Q: For CC1CCCCC1NC(=O)CO/N=C/c1ccc(OC(F)F)cc1 (stereo unspecified), which activity change is on record?
A: -0.145%

Q: For CCOC(=O)Nc1ccc2c(c1)N(C(=O)CCN1CCN(CCO)CC1)c1ccccc1CC2, which activity change is on record?
A: -7.2%

Q: For CC(C)C1Cc2[nH][nH]c(=O)c2C(c2ccc(Cl)cc2)O1 (stereo unspecified), which activity change is on record?
A: 0.108%

Q: With CC(=O)Nc1cnc(-c2ccc(O)cc2C)cn1 as the compound, how does the activity change read?
A: -15.7%

Q: With Cn1nc(N)c2ncc(C(Cl)(Cl)Cl)nc21 as the compound, how does the activity change read?
A: -5.29%

Q: For CC1(C(=O)NS(=O)(=O)c2cccc(F)c2)CCN1C(=O)Cc1ccc(Cl)cc1Cl (stereo unspecified), which activity change is on record?
A: -15.9%

Q: With CCOC(=O)c1cccc(NC(=O)c2ccc(F)cc2F)c1 as the compound, how does the activity change read?
A: 13.7%

Q: For COc1ccc(/C=C/C2=CC(C)(C)NC(=S)N2)c(OC)c1, which activity change is on record?
A: -87.3% (active)

Q: With CCOC(=O)c1cccc(NC(=O)CN2C(=O)C3CC=CCC3C2=O)c1 (stereo unspecified) as the compound, how does the activity change read?
A: 14.4%

Q: Which activity change does the source give for Cc1ccc(C(C(=O)NCC2CCCO2)N(C(=O)c2snc(C(N)=O)c2N)c2ccc(C(C)C)cc2)o1 (stereo unspecified) here?
A: -54.6% (active)

Q: With COc1cccc(CN(C)C(=O)CC23CC4CC(CC(C4)C2)C3)c1OC as the compound, how does the activity change read?
A: -55.8% (active)

Q: Which activity change does the source give for CC(C)=CCc1ccc(O)c(=O)cc1C(C)C here?
A: 1.89%

Q: Which activity change does the source give for Cc1ccc(Cc2c(C)nc3nc(SCC(=O)NCCN4CCOCC4)nn3c2C)cc1 here?
A: 7.76%

Q: Which activity change does the source give for CCc1ccc(C(=O)N2CCN(S(=O)(=O)c3sc(C(=O)O)c(C)c3C(=O)O)CC2)cc1 here?
A: 20.6%

Q: With CN1C(c2ccc(F)cc2)=CS/C1=C(/C#N)c1nnc2n1-c1ccccc1SC2 as the compound, how does the activity change read?
A: -68.6% (active)

Q: With CCOC(=O)C1(CCOc2ccccc2)CCN(Cc2cc(OC)cc(OC)c2)CC1 as the compound, how does the activity change read?
A: -89.9% (active)

Q: Which activity change does the source give for Cc1n[nH]c(=O)c2c(NC(=O)CSc3ccccc3F)oc(C)c12 here?
A: -0.579%

Q: With CC(NC(=O)c1ccc(N2CCNCC2)c([N+](=O)[O-])c1)C12CC3CC(CC(C3)C1)C2 (stereo unspecified) as the compound, how does the activity change read?
A: -72.6% (active)

Q: With Cc1cc(NC(=O)/C=C/C(=O)N(CC(=O)NC2CCCC2)c2ccc(F)cc2)no1 as the compound, how does the activity change read?
A: -87.8% (active)

Q: For S=C(NCCCc1ccccc1)Nc1ccc(Br)cc1, which activity change is on record?
A: -85.8% (active)

Q: For Cc1cc(=O)n2[nH]c(-c3cccc(Cl)c3)cc2n1, which activity change is on record?
A: 9.73%

Q: With CCc1nc2c(OCc3ccc(C(F)(F)F)cc3)cccn2c1N(C)C(=O)CC(C)C as the compound, how does the activity change read?
A: -8.97%

Q: Which activity change does the source give for CC(=O)N/C(=C\c1ccc(F)cc1)C(=O)NC(Cc1ccccc1)C(=O)O (stereo unspecified) here?
A: 41.6%

Q: With CC(=O)c1c(C)[nH]c(C(=O)COC(=O)c2cccc(S(=O)(=O)N(C)c3ccccc3)c2)c1C as the compound, how does the activity change read?
A: -12.5%

Q: With COc1ccc(C(=O)NC2CCCc3c2cnn3-c2cccc(C)c2C)c(OC)n1 (stereo unspecified) as the compound, how does the activity change read?
A: -78.6% (active)

Q: With C[C@H]1CN([C@@H](C)CO)S(=O)(=O)c2ccc(-c3cccc(F)c3)cc2O[C@@H]1CN(C)C as the compound, how does the activity change read?
A: -2.69%

Q: For O=[N+]([O-])c1ccc(NCCCN2CCOCC2)c(Cl)c1, which activity change is on record?
A: -21.3%

Q: Which activity change does the source give for O=C(NC(=S)NC1CCCCC1)c1ccc(Cl)cc1 here?
A: -21%

Q: Which activity change does the source give for CCOc1cc(/C=N/NC(=O)c2c(C)nc3ccc(Cl)cn23)ccc1O here?
A: 11.7%

Q: For Fc1cnc(N2CCOCC2)nc1NCc1ccccc1, which activity change is on record?
A: 38.4%

Q: For COCCCNCC(=O)Nc1sc(C)c(C)c1C(=O)OC, which activity change is on record?
A: 0.516%

Q: With CCCc1[nH]nc2c1C(c1ccc(OC)c(Cn3nc(C)c(Br)c3C)c1)C(C#N)=C(N)O2 (stereo unspecified) as the compound, how does the activity change read?
A: -67% (active)

Q: For O=C(NCc1cccnc1)c1cc(S(=O)(=O)N2CCOCC2)c(Cl)cc1Cl, which activity change is on record?
A: 16.2%

Q: Which activity change does the source give for COCCNC(=O)c1cc2c(Br)ccc(Br)c2nc1N here?
A: -2.49%

Q: With CC1=C(C(=O)N2CCOCC2)CC(CC(=O)NCc2ccco2)C(=O)N1Cc1ccc(F)cc1 (stereo unspecified) as the compound, how does the activity change read?
A: 17.5%

Q: With COc1ccc(Cc2nnc(NC(=O)c3ccc(OC)cc3OC)s2)cc1 as the compound, how does the activity change read?
A: -81.7% (active)

Q: For COc1ccc(Nc2nc(NCc3ccco3)nc(N/N=C/c3ccccc3Cl)n2)cc1, which activity change is on record?
A: -12.1%

Q: Which activity change does the source give for CCCC(=O)N1CCC1(C)C(=O)NCc1ccc(C(C)C)cc1 (stereo unspecified) here?
A: -18%

Q: For Cc1ccc(-n2ncc3c(=O)n(-c4ccc(C)c(C)c4)c(-c4ccco4)nc32)cc1, which activity change is on record?
A: -18.4%

Q: With N#C/C=C(/c1ccc(F)cc1)N1CCOCC1 as the compound, how does the activity change read?
A: 11.5%

Q: With CCCCCCNC(=O)O[C@]12C[C@@H](C(=O)OC)[C@@H](C(=O)OC)C[C@@]1(O)CN(S(=O)(=O)c1ccc(C)cc1)C2 as the compound, how does the activity change read?
A: 11.6%

Q: For FC(F)(F)c1nc(-c2ccccc2)ncc1-c1nnnn1-c1ccccc1, which activity change is on record?
A: -66.2% (active)

Q: For COc1ccc(C(=O)COC(=O)CN2C(=O)C3CC=CCC3C2=O)c(OC)c1 (stereo unspecified), which activity change is on record?
A: -15.2%

Q: Which activity change does the source give for Cc1ccc(C(=O)N/C(=C\c2cn(S(=O)(=O)N(C)C)c3ccccc23)C(=O)N2CCCC2)cc1 here?
A: -17.6%

Q: Which activity change does the source give for C=CCNc1nc(N)c([N+](=O)[O-])c(NC2CCCCC2)n1 here?
A: 66.3%

Q: Which activity change does the source give for S=C(Nc1ccc(Br)cc1Cl)NC1CCN(Cc2ccccc2)CC1 here?
A: -75.9% (active)

Q: Which activity change does the source give for CS(=O)(=O)Nc1cccc(-c2cn3ccccc3n2)c1 here?
A: -14%

Q: With COC(=O)Cn1cc(/C=C/[N+](=O)[O-])c2ccccc21 as the compound, how does the activity change read?
A: -27.5%

Q: Which activity change does the source give for Cc1cc(C)cc(C(=O)NC(CC(N)=O)c2ccc(N3CCC(N4CCCCC4)CC3)c([N+](=O)[O-])c2)c1 (stereo unspecified) here?
A: -16.2%

Q: For Cc1ccc(S(=O)(=O)N2CCC(C(=O)N3CCCCCCC3)CC2)cc1, which activity change is on record?
A: -8.84%

Q: For Cc1cn([C@H]2C[C@H](O)[C@@H](/C=C/C(=O)NCCCc3ccccc3)O2)c(=O)[nH]c1=O, which activity change is on record?
A: -16.4%

Q: With COc1ccc(Cn2nnc3c(=O)[nH]c(C4CCN(C(=O)c5ccccc5Cl)CC4)nc32)cc1 as the compound, how does the activity change read?
A: 0%

Q: Which activity change does the source give for CC(C)c1ccccc1OCC(O)CN(CC(O)COc1cccc2ccccc12)C(C)C (stereo unspecified) here?
A: -104% (active)

Q: Which activity change does the source give for NC(=O)NC(CC(=O)NNC(=O)c1ccccn1)c1ccc(Cl)cc1 (stereo unspecified) here?
A: 99.7%

Q: For CC(=O)OCC1(O)CC23CCC4c5ccoc5CCC4(C)C2CCC1C3 (stereo unspecified), which activity change is on record?
A: -29.5%

Q: For COc1ccc(-c2cc(C(F)(F)F)nc(S(C)(=O)=O)n2)cc1OC, which activity change is on record?
A: -105% (active)

Q: Which activity change does the source give for CCN(CC)CCn1c2ccc(Cl)cc2c2nc(C)sc21 here?
A: -29.9%

Q: With Clc1ccc(C[n+]2cc(-c3ccc(Cl)cc3)n3c2CCC3)cc1 as the compound, how does the activity change read?
A: -53.1% (active)

Q: With COC(=O)Cc1ccc(NC(=S)NCc2ccccc2)cc1 as the compound, how does the activity change read?
A: 0.636%

Q: With CC(=O)c1cccc(-c2cnc3c(NC=O)cc(-c4ccc(N(C)C)cc4)cn23)c1 as the compound, how does the activity change read?
A: 51.7%

Q: Which activity change does the source give for CC1(C(=O)NCc2ccco2)Cc2c(-c3ccc4c(c3)OCO4)ccnc2O1 (stereo unspecified) here?
A: 7.16%

Q: For CCCCOCCCNC(=O)C[C@@H]1C[C@@]2(C(=O)OCC)CCCC=C2N(CCC2=CCCCC2)C1=O, which activity change is on record?
A: -27.8%

Q: For COc1cccc(CNc2nc3cc(-c4csc5ccccc45)sc3c(=O)n2C)c1, which activity change is on record?
A: -22.5%

Q: Which activity change does the source give for CCc1nc2c(OCc3ccc(C(=O)OC)cc3)cccn2c1N(C)C(=O)C(C)C here?
A: -12%

Q: For CN1OC[C@@H]2CN[C@H](c3ccc(-c4ccccc4)cc3)C[C@@H]21, which activity change is on record?
A: -4.9%

Q: Which activity change does the source give for CC1(Oc2cccc(F)c2)CCN(Cc2ccccc2OC(F)F)C1 (stereo unspecified) here?
A: 29.5%

Q: For O=[N+]([O-])c1ccccc1OCCCCN1CCCCC1, which activity change is on record?
A: 15.9%

Q: For CCN(CC)c1ncnc2c1ncn2[C@H]1CN(Cc2cccs2)C[C@@H](CO)O1, which activity change is on record?
A: -12%

Q: For CC(C(=O)NCCc1ccc(S(N)(=O)=O)cc1)N1C(=O)CC(C)(C)Sc2ccccc21 (stereo unspecified), which activity change is on record?
A: 25.8%

Q: With N#CC1=C(N)OC2=C(C(=O)CCC2)C1C1CC=CCC1 (stereo unspecified) as the compound, how does the activity change read?
A: 0.456%

Q: For Cc1cc(Nc2ccc(C)c(C)c2)n2ncnc2n1, which activity change is on record?
A: 3.66%

Q: For COC(=O)CCc1sc(Nc2ccc(Br)cc2)nc1-c1ccc(OC)cc1, which activity change is on record?
A: -13.7%

Q: Which activity change does the source give for COc1ccc2nc(N3CCN(C(=O)c4ccc([N+](=O)[O-])o4)CC3)sc2c1 here?
A: -88% (active)

Q: Which activity change does the source give for CCOC(=O)[C@]12CCCC=C1N(Cc1cccc3ccccc13)C(=O)[C@H](CC(=O)NCC13CC4CC(CC(C4)C1)C3)C2 here?
A: -26.5%

Q: For Cc1cccc(C)c1NC(=O)C(c1cccc(F)c1)N1CCN(C)CC1 (stereo unspecified), which activity change is on record?
A: -18.5%

Q: With COC(C[C@@H]1O[C@@H]1C(=O)[C@H](C)OCc1ccccc1)OC as the compound, how does the activity change read?
A: 8.19%

Q: With Cc1ccc(S(=O)(=O)n2oc(=O)c(C3CCCCC3)c2N)cc1 as the compound, how does the activity change read?
A: -0.476%

Q: With O=C(COc1ccc(F)cc1)N(CC1=CCS(=O)(=O)C1)c1ccccc1 as the compound, how does the activity change read?
A: 0.865%

Q: For Cc1ccc2c(c1)C1CN(C)CCC1N2C(=O)c1ccccc1NS(=O)(=O)c1ccc(F)cc1C (stereo unspecified), which activity change is on record?
A: 5.7%

Q: With CCC(CC)C(C(=O)NC1CCCC1)N1CCN(c2cc(C)nc3ccccc23)CC1 (stereo unspecified) as the compound, how does the activity change read?
A: -20.5%

Q: With O=C(CSc1nc(Nc2ccccc2)nc(N2CCOCC2)n1)Nc1cc(Cl)ccc1O as the compound, how does the activity change read?
A: -58.1% (active)

Q: With COc1cccc(-c2cnc3c(NC(C)=O)cc(-c4cccc(NC(C)=O)c4)cn23)c1 as the compound, how does the activity change read?
A: 10.8%

Q: For O=C(Cn1cc(C(F)(F)F)ccc1=O)Nc1ccc2c(c1)OCCO2, which activity change is on record?
A: -6.35%

Q: For CCCCCCCCNS(=O)(=O)CCNC1CCCCC1, which activity change is on record?
A: -65.1% (active)

Q: With CC(C)(C)Cc1c(C2CCCCC2)nc2ccc(Br)cn12 as the compound, how does the activity change read?
A: 28.2%

Q: Which activity change does the source give for CCc1nc2c(OCC(N)=O)cccn2c1N(C)C(=O)c1ccc(OC)cc1 here?
A: 3.49%

Q: For CN(CC(=O)NCC(c1ccccc1)N1CCCC1)S(=O)(=O)c1ccc(Cl)cc1 (stereo unspecified), which activity change is on record?
A: -22.9%

Reference: PubChem BioAssay AID743279 (National Center for Advancing Translational Sciences (NCATS), 2014)
